Sfp inh – Sfp phosphopantetheinyl transferase inhibition | Q9F4F7 | Biochemical Sfp PPTase activity, qHTS | Potency, µM, without a hit: largest response in the series, negative = inhibition, most hits filed as inhibitors | hit rate 3.5% among 310,000;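 also: the enzyme is Sfp with the accession as filed and its product quenches rhodamine fluorescence; potency is read from the fitted curve at half-maximal effect; 0% = enzyme reaction without inhibitor and -100% = no enzyme wells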
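Fluorescence-quenching assay: 15 nM Sfp-PPTase preincubated 15 min at room temperature with compound, then 5 uM rhodamine-CoA and 12.5 uM BHQ-2-labelled YbbR peptide added. Fluorescence (ex 525/em 598 nm) read at start and after 30 min; difference gives rate.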
Tau fluor counter – counter-screen for tau fibril formation inhibitors; tau K18 P301L Alexa594 fluorescence, heparin fibrillization; Potency, µM (series often up to 57.7 µM), inactives show at the highest dose activity change, negative = decrease; hit rate 0.93% among 280,000; also: potency is read from the fitted curve at half-maximal effect; nearly all actives have a fitted effect of over 55% in size
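Human tau K18 P301L (15 uM unlabeled, 0.24 uM Alexa 594-labeled) in 100 mM sodium acetate pH 7 with 20 uM heparin, 6 hr at 37 C. ThT 30 uM added, 1 hr ambient; Alexa 594 FP and total fluorescence read at 555/632 nm.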
FBPA coupling cs – inhibits coupling enzyme system, counter-screen for aldolase hits; hit rate 0.67% among 290,000; activity change, negative = inhibition, % at 58.2 µM, hits read low; coupling enzyme system counterscreen, AmpLite Red fluorescence; in the data active = activity change below about -30%
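Compounds tested against the coupling enzymes alone at 57.5 uM final; readout was AmpLite Red fluorescence (525/598 nm) after 20 min at RT.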
Tau ThT inhib – blocks human tau fibril formation measured by thioflavin T; P10636; recombinant tau K18 P301L, heparin-induced fibrillization, ThT fluorescence; Potency, µM (highest dose often 57.4 µM), inactives show top-dose activity, negative = inhibition, usual class: inhibitors; hit rate 2.1% among 270,000; AID 1460; also: potency is read from the fitted curve at half-maximal effect; nearly all actives have a fitted effect of over 55% in size
Target sequence (P10636 561-689 P618L limits assumed): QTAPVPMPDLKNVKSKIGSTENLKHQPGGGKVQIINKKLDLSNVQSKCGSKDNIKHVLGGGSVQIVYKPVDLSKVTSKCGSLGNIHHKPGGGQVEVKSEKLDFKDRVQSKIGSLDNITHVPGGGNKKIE
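Using a mix of unlabeled (15 uM) and Alexa 594-labeled (0.24 uM) tau K18 P301L, heparin-triggered fibrillization over 6 hr at 37 C was scored by ThT fluorescence.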
Tau fibril FP – blocks human tau fibril formation measured by polarization. hit rate 0.39% among 280,000. K18 P301L tau heparin fibrillization, Alexa594 FP, 6 h. P10636. Potency, µM (titrated, usually from 57.7 µM), for the others: top-dose activity, negative = inhibition, hits mostly inhibitors; also: potency is read from the fitted curve at half-maximal effect; nearly all actives have a fitted effect of over 55% in size
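Quantitative HTS format: compounds meet 15 uM recombinant K18 P301L tau and Alexa 594-tau tracer in 100 mM sodium acetate pH 7; 20 uM heparin triggers fibrillization at 37 C over 6 hr; FP gives the signal.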
G9a inh – G9a (human) methyltransferase inhibition. Q96KQ7. G9a H3K9 monomethylation, AlphaScreen, 2 h. Potency, µM (doses to about 102 µM), for the others: at the highest dose activity, negative = inhibition, actives largely listed as inhibitors. hit rate 8.8% among 350,000. AID 504332; also: potency is read from the fitted curve at half-maximal effect; nearly all actives have a fitted effect of over 75% in size
Target sequence (Q96KQ7 913-1193 limits assumed): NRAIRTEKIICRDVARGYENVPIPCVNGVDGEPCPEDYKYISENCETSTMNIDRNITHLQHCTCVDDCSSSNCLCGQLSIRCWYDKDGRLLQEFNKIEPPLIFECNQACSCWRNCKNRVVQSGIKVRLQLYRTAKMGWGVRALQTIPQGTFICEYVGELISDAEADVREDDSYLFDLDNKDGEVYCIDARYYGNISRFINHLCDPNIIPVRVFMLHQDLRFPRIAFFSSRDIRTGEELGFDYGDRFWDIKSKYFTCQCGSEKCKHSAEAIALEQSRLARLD
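G9a (20 nM) preincubated 15 min RT with compounds, then 500 nM biotinylated H3K9 peptide and 20 uM SAM added; 2 h RT reaction. Monomethyl-H3K9 product detected by AlphaScreen with anti-H3K9me1 antibody, streptavidin donor and anti-rabbit IgG acceptor beads.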
* hit, by the source's call; ? = inconclusive; nt = no result shown; [ ] = remark or other dose. The list is not random: actives were taken first. Their share in the collection is about 11%. Unless noted, calls follow the shape of the dose curve; as a rule, active = well fitted curve in the direction sought with a large enough effect; inconclusive = small, poorly fitted or top-dose-only effect, or another doubt; inactive = no such curve, though single readings can be large; an effect the other way counts as inactive or inconclusive. Unless noted, % is scaled to controls: 0 for no effect and ±100 for the full control effect.

SMILES | Sfp inh | Tau fluor counter | FBPA coupling cs | Tau ThT inhib | Tau fibril FP | G9a inh
O=c1cc(CN2CCN(S(=O)(=O)c3ccccc3[N+](=O)[O-])CC2)nc2sccn12 | 4% | -1% | 0 | -3% | 0% | 40µM*
COc1ccc(OC)c2sc(N(Cc3cccnc3)C(=O)c3ccc(C(C)=O)cc3)nc12 | nt | -15% | nt | ? | 1% | -26%[59 µM]
Cc1cccc(-c2ccc(C=Nc3c(C)n(C)n(-c4ccccc4)c3=O)o2)c1 | -22% | 10% | 0 | -4% | 5% | 2%[59 µM]
COC(=O)CC1c2ccccc2C=C(/C=C/c2ccc3c(c2)OCO3)N1C(=O)OC (stereo not drawn) | 1% | -5%[11.6 µM] | 0 | -1%[11.5 µM] | 4%[11.6 µM] | nt
C/C(=N\NS(=O)(=O)c1ccc(Br)cc1)c1ccncc1 | 0% | nt | nt | nt | nt | 0%
O=C1N=C(O)CN1/N=C/c1ccc(-c2ccc([N+](=O)[O-])cc2)o1 | nt | -5% | nt | 10µM* | 0% | ?
CC(=O)Nc1ccc(NC(=O)C(C)OC(=O)c2ccc(-n3cnnn3)cc2)cc1 (stereo not drawn) | nt | nt | nt | nt | nt | 16%[2.33 µM]
O=S(=O)(c1ccc(Cl)cc1)c1snnc1-c1ccccc1 | -8% | -22% | -9 | ? | -8% | 23%
Cc1ccc(CCNC(=O)C2CCN(S(=O)(=O)c3ccc4c(ccn4C)c3)CC2)cc1 | nt | -17% | nt | 3% | 2% | -2%[59 µM]
CCN1C(=O)[C@H]2[C@H]3[C@H](O)[C@H](O)C/C(=N/O[C@@H](C)c4cn([C@H](CO)Cc5ccccc5)nn4)[C@@H]3CC[C@@H]2C1=O | 15% | -8%[11.6 µM] | 0 | -9%[11.5 µM] | 1%[11.6 µM] | nt
COc1ccc(N2CCN(C(=O)c3cccc(F)c3)CC2)c([N+](=O)[O-])c1 | 13% | -20% | 5 | ? | 9% | -48%
Cc1ccn2cc(-c3ccc(O)c(O)c3)nc2c1 | 50µM* | nt | -6 | nt | nt | 8.9µM*
CN1CCc2c(sc(NC(=O)CS(=O)(=O)c3ccccc3)c2C(N)=O)C1 | nt | nt | nt | nt | nt | 50µM*
O=[N+]([O-])c1cccc(-c2ccc(/C=N/n3c(-c4ccccc4)n[nH]c3=S)o2)c1 | -18% | ? | 0 | -5% | -13% | ?
O=C(Nc1ccc(F)cc1)Nc1ccc(N2CCCC2)c(S(=O)(=O)Nc2ccccc2Cl)c1 | 20% | 2.8µM*[quencher] | -1 | -19% | ? | ?
COc1ccc(C(=O)NC(=S)N2CCN(c3ccc([N+](=O)[O-])cc3)CC2)cc1 | 17% | -16% | 4 | ? | -5% | -3%[59 µM]
COC(=O)c1ccc(-c2sc3nc(N4CCOCC4)c4c(c3c2N)CC(C)(C)OC4)o1 | 15% | -11% | -15 | -7% | 4% | -9%[12.7 µM]
O=C(Nc1ccc(Cl)cc1)c1cc(S(=O)(=O)N2CCc3ccccc32)ccc1F | nt | ? | nt | 4% | ? | 4%[59 µM]
CCN=C1S/C(=C\c2ccc(-c3cccc(C(=O)O)c3)o2)C(=O)N1CC | 20µM* | 2% | 5 | 1% | 2% | 40µM*
COCCC(=O)Nc1ccc2c(c1)CN(C(=O)c1ccc(CSC)o1)CC2 | 1% | nt | 3 | nt | nt | 50µM*
CCCCNC(=O)CS(=O)Cc1nc(-c2ccc(C)cc2)oc1C (stereo not drawn) | 2% | -4% | 3 | -8% | 0% | -28%
CN(CCC#N)C(=O)COC(=O)c1ccc2c(c1)C(=O)N(C1CCCCC1)C2=O | 1% | nt | nt | nt | nt | nt
CCOc1ccc2nc(NC(=O)Cn3c(C)csc3=O)sc2c1 | nt | nt | nt | nt | nt | 40µM*
O=C(c1cccnc1)N1CCN(Cc2ccccc2Br)CC1 | 50µM* | -11% | -1 | -10% | 1% | ?
Cn1cccc1Cc1nnc(SCC(=O)Nc2ccc3c(c2)OCO3)n1-c1ccc(F)cc1 | 6% | -30% | 1 | -13% | 9% | 45µM*
SMILES | Sfp inh | Tau fluor counter | FBPA coupling cs | Tau ThT inhib | Tau fibril FP | G9a inh
Cc1ccc(O)c(NC(=O)C2CC(c3cccc(Br)c3)=NO2)c1 (stereo not drawn) | 19% | nt | 0 | nt | nt | 24%[59 µM]
CC(C)c1ccccc1NCC(=O)N1CCN(Cc2ccccc2)CC1 | 9% | nt | -1 | nt | nt | 50µM*
CCOC(=O)CSC1=NC(=O)CS1 | 79µM* | -7% | -2 | -8% | -2% | ?
CCOc1ccc(/C=N/Nc2nc(=O)[nH]nc2C)cc1OC | 25µM* | -8% | -1 | ? | 1% | -34%
Cc1ccc(C(=O)CSc2nnc(-c3ccco3)n2C)cc1 | 18% | 2% | 2 | -15% | -9% | nt
COc1ccc(C)cc1S(=O)(=O)Nc1cccc(-c2ccc(N3CCCC3)nn2)c1 | nt | 2% | nt | 1% | -3% | -4%[59 µM]
COc1cccc(CNc2ccc(F)c(Cl)c2)c1 | 4% | ? | -1 | ? | 4% | 50µM*
CC(=O)N=c1sc2nc3ccccc3nc2n1N(C(C)=O)C(C)=O | 45µM* | -12% | -1 | ? | ? | ?
O=C1c2cccc3c([N+](=O)[O-])c(O)cc(c23)C(=O)N1Nc1ccccc1 | -16% | -28% | 5 | 5µM* | 4% | 20µM*
CC(C)Nc1ccc(Nc2ccnc3cc4ccccc4cc23)cc1 | -19% | 18µM*[quencher] | -3 | 5µM* | -3% | 8.9µM*
COc1ccc(CNC(=O)c2c(C)oc3c2C(=O)c2ccccc2C3=O)cc1 | 10% | ? | -45* | ? | 6% | 11µM*
COc1cc(OC)c(NC(C)C(=O)NCc2ccccc2)cc1Cl (stereo not drawn) | ? | -22% | -50* | ? | -3% | ?
COC(=O)CS(=O)(=O)c1cccc2cccnc12 | 13% | -5% | 4 | -8% | 2% | 12%
Cc1ccccc1Cn1c(=O)n(CCCCC(=O)NCc2ccc3c(c2)OCO3)c(=O)c2ccccc21 | nt | -2% | nt | -4% | 6% | -2%[59 µM]
COc1ccc(Br)cc1CN(C)CC(=O)NCc1ccc(F)cc1 | 79µM* | nt | 3 | nt | nt | ?
COC(=O)CCCC1=CC2=C(c3ccccc3)C(=O)C(C)(OC(=O)C3CCCC3)C(=O)C2=CN1CCCCO (stereo not drawn) | -7% | 9%[11.6 µM] | -24 | ? | 5%[11.6 µM] | 5%[59 µM]
O=C(Oc1ccc([N+](=O)[O-])cc1)c1cccnc1 | 0% | -14% | -1 | ? | 8% | ?
CC(C)C1=CC2=CC[C@@H]3[C@](C)(CCC[C@@]3(C)C(=O)O)[C@H]2CC1 | -4% | nt | nt | nt | nt | ?
CC(=O)n1c2ccccc2c2nc3ccccc3nc21 | 13% | nt | 7 | nt | nt | 33%[0.501 µM]
Cc1cc(NC(=O)N2CC=C(c3c[nH]c4ccccc34)CC2)ccc1Br | nt | 13µM*[quencher] | nt | 7.9µM* | -10% | -44%[59 µM]
COCCSc1ccccc1C(=O)Nc1ccc([N+](=O)[O-])cc1OC | 16% | -26% | -3 | -8% | 10% | 22µM*
O=C(CCCn1c(=S)[nH]c2ccccc2c1=O)N1CCCCC1 | -1% | -13% | 0 | -11% | -7% | ?
Cc1ccc(CN2CCN(C(=O)c3ccncc3)CC2)cc1 | ? | -1% | 0 | -8% | 1% | 8.9µM*
CC(=O)O/N=C(\N)c1ccc(-c2csnn2)cc1 | 0% | -11% | 1 | ? | 5% | -2%

Screens deposited in PubChem by National Center for Advancing Translational Sciences (NCATS).
